High-throughput results deposited in PubChem BioAssay by The Scripps Research Institute Molecular Screening Center.
CHRM1 agonist = human M1 muscarinic receptor agonists, primary screen, Fluo-8 calcium fluorescence, CHO-K1 cells, HTS; Muscarinic acetylcholine receptor M1 (Homo sapiens), P11229; CHO-K1 hM1, agonist mode; 0% DMSO, 100% acetylcholine EC100; activation, % at 3 µM; hit rate 0.33% among 360,000; AID 588814, 2011;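 active means activation above the run's mean compound activation plus 3 SD, cut at about 16% in these data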;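 further: peak over basal fluorescence ratio within a 140 s kinetic read after compound addition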
Target sequence (P11229 whole entry, looked up): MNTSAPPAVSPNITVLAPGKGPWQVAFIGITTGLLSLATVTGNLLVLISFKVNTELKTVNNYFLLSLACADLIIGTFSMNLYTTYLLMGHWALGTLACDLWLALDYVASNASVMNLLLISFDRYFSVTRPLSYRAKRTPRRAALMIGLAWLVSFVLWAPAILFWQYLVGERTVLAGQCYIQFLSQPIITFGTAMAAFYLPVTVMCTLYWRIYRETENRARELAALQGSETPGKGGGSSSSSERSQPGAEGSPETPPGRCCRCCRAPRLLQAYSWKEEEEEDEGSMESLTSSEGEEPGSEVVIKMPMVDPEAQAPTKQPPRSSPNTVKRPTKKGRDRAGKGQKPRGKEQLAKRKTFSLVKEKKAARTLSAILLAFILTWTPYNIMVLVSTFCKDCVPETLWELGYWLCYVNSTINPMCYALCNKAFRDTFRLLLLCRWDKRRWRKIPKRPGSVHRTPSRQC
M1 PAM parental = nonselective calcium activators in parental CHO-K1 cells, primary screen, counter-screen for M1 PAM project, cell-based, Fluo-8 calcium fluorescence, full deck, 1536-well; ATP EC20; 0% at ATP EC20, 100% at ATP max; activation, % at 3 µM; hit rate 0.02% among 360,000; AID 602247, 2012;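 active means activation above the run cutoff, the mean activation of all test compounds plus 3 SD, cut at about 40% in these data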;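 further: peak over basal fluorescence ratio in a 140 s read after ATP addition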
CHO-K1 Ca antag = M1 antagonist counterscreen hit in parental CHO-K1 cells. ATP-induced calcium, Fluo-8 fluorescence. inhibition, % at 3 µM. hit rate 0.6% among 360,000. AID 602250;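 active means inhibition above a per-plate cutoff, the plate's mean sample inhibition plus 3 SD, cut at about 24% in these data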
M1 PAM = human M1 muscarinic receptor positive allosteric modulators, primary screen, CHO-K1 cells, Fluo-8 calcium fluorescence, 1536-well | hit rate 0.088% among 360,000 | CHO-K1 hM1, ACh EC20; 0% = ACh EC20, 100% = maximal ACh | activation, % at 3 µM; in the data active means activation above about 19%, passing the limit was not always enough
M1 ag parental = counter-screen for M1 agonists: effect in parental CHO-K1 cells | Fluo-8 calcium fluorescence; scaled to maximal ATP response, vehicle zero | AID 602248, 2012 | hit rate 0.48% among 360,000 | activation, % at 3 µM; in the data active means activation above about 15%;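 further: untransfected CHO-K1 host cells lacking M1 receptor as counterscreen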
M1 antag = human M1 muscarinic receptor antagonists, primary screen, CHO-K1 cells, Fluo-8 calcium fluorescence, 1536-well; AID 588852, 2011; inhibition, % at 3 µM; Muscarinic acetylcholine receptor M1 (Homo sapiens), P11229; hit rate 1.3% among 360,000; CHO-K1 hM1, ACh EC80 antagonist;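 active means percent inhibition above its own plate's cutoff, namely the mean of that plate's compound wells plus 3 SD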;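 further: peak over basal fluorescence ratio during 140 s after agonist addition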
Large screens that a line does not name were inactive. Compounds with a hit are over-represented: about 2.4% of the library has one in this group of screens.

CC1CCN(CCCCOc2ccc(Br)cc2)CC1	M1 antag 31
CCOC(=O)C1CCCN(C(=O)Cn2sc3nc(C)cc(C)c3c2=O)C1 (stereo not drawn)	CHRM1 agonist 22.1
O=C(c1ccc(Br)o1)N1CCN(c2ccc(F)cc2)CC1	none
CCOC(=O)C1=C(COC(=O)COc2ccccc2C#N)NC(=O)NC1C (stereo not drawn)	none
C[C@@H]1CN([C@@H](C)CO)C(=O)CCCn2cc(nn2)CO[C@H]1CN(C)S(=O)(=O)c1ccc(-c2ccccc2)cc1	none
O=C(COc1ccc(C(=O)NCc2cccnc2)cc1)Nc1cccc(C(F)(F)F)c1	M1 antag 36
COc1ccc(C2(C(=O)Nc3ccc(S(=O)(=O)Nc4nc(C)cc(C)n4)cc3)CCCC2)cc1OC	none
Cc1nn(C(C)C(=O)NCCN2CCCCCC2)c(=O)c2nn(-c3ccccc3)c(C)c12 (stereo not drawn)	M1 antag 58
CC(=O)c1cccc(NC(=O)NCCc2c[nH]c3ccccc23)c1	none
Cc1cc(C)nc(/N=C(\N)Nc2ccc(OCCC(C)C)cc2)n1	CHRM1 agonist 33, CHO-K1 Ca antag 52, M1 ag parental 33, M1 antag 84
O=C(NCC1CCCO1)c1nn2c(C(F)(F)F)cc(-c3ccc(Br)o3)nc2c1Br (stereo not drawn)	none
CC(C)(C)c1cc(Cl)ccc1OCCOCCN1CCCC1	none
Clc1ccc(SCCOCCN2CCCCCC2)cc1	M1 antag 42
CSc1ccc(CN2CCC(Cc3ccccc3)CC2)cc1	M1 antag 50
CNc1nc(Oc2cccc(NC(C)=O)c2)c2sccc2n1	none
CC(Sc1nc(N)cc(=O)[nH]1)C(=O)Nc1cccc(Cl)c1 (stereo not drawn)	none
CC(CN1CCCCC1)OC(=O)c1cc2ccccc2o1 (stereo not drawn)	M1 antag 37
CC(=O)NNC(=O)c1sc(=S)n(C)c1C	M1 ag parental 19
Cn1cc(CN2CCCC(C(=O)c3ccc(-c4ccccc4)c(F)c3)C2)cn1 (stereo not drawn)	M1 antag 28
O=C1[C@H](Oc2ccccc2)[C@@H](c2ccncc2)N1c1ccncc1	none
CC(OC(=O)c1cc(Br)ccc1O)C(=O)Nc1ccc(S(=O)(=O)N2CCCC2)cc1 (stereo not drawn)	none
CCOP(=O)(OCC)C(Nc1ccc(OC)cc1)c1ccco1 (stereo not drawn)	none
O=C(Nc1ccc(OC(F)(F)F)cc1)N1CCN(c2ccnc3cc(Cl)ccc23)CC1	CHO-K1 Ca antag 27.4
CC(NC(=O)c1cc(COc2ccc3ncccc3c2)on1)c1ccc(F)cc1 (stereo not drawn)	M1 antag 34
C=CCN1C(=O)/C(=C/c2ccc(O)c(OC)c2)S/C1=N/c1nccs1	CHO-K1 Ca antag 24, M1 ag parental 17
Cn1c(N)c(C(=O)CSc2nn(-c3ccccc3)c(=S)s2)c(=O)n(C)c1=O	none
CCOc1ccc(NC(=O)CCN2CCN(S(=O)(=O)c3cc(Cl)ccc3OC)CC2)cc1	M1 PAM parental 41
CCc1nnc(NC(=O)CCC(=O)N2CCN(Cc3ccc(F)cc3)CC2)s1	CHRM1 agonist 16
O=C(c1cccc(OC2CCN(Cc3cc(F)cc(F)c3)CC2)c1)N1CCCC1	none
COc1ccc(-c2ccc(CN3C(C)C(=O)N(Cc4cn(CC5CCCCC5)nn4)CCS3(=O)=O)cc2)cc1 (stereo not drawn)	CHO-K1 Ca antag 25
O=C(O)c1ccc2c3c(cccc13)C(=O)N(c1ccccc1)C2=O	none
CC(C)c1ccc(C2NC(=O)c3ccccc3O2)cc1 (stereo not drawn)	none
Cc1ccc(NC(=O)CNC(=O)c2cccc(C)c2)nc1	CHRM1 agonist 21.3
CCCCNC(=O)C1(C)CCN1C(=O)c1ccc2ccccc2n1 (stereo not drawn)	none
COc1ccc(CN2CCNC(=O)C2CC(=O)NCCc2nc(C)c(C)s2)cc1C (stereo not drawn)	none
CC(O)(C#CCN1CCOCC1)c1ccccc1 (stereo not drawn)	none
CCCCN1/C(=C/c2ccc3ccccc3[n+]2CC)Sc2ccccc21	CHRM1 agonist 26, M1 ag parental 19, M1 antag 44
C#Cc1ccc(CN2CCC(Oc3ccc(C(=O)NCc4ccccn4)cc3)CC2)cc1	M1 antag 78
COc1ccc(NC(=O)C2CCN(S(C)(=O)=O)CC2)c(OC)c1	none
Cc1ccc(C(=O)NNC(=S)NC(=O)c2ccco2)cc1	CHRM1 agonist 30.0, M1 ag parental 20.6
CCC(O)c1c(-c2ccccc2)nn(C)c1Cl (stereo not drawn)	none
C[C@H](CO)N1C[C@H](C)[C@@H](CN(C)C(=O)Nc2ccc(C(F)(F)F)cc2)Oc2c(NC(=O)Nc3ccc(C(F)(F)F)cc3)cccc2C1=O	none
COc1ccc(OCCCC(=O)OCC(=O)N2CCN(S(=O)(=O)c3ccc(C)cc3C)CC2)cc1	none
CN(C)S(=O)(=O)N1CCN(c2ccccc2)CC1	M1 PAM 30
CC(=O)N1c2ccc(S(=O)(=O)N(C)CC(=O)NC3CCCC3)cc2CC1C (stereo not drawn)	none
Cc1cccc(NC(=O)C2(c3ccc([N+](=O)[O-])cc3)CCCC2)c1	M1 ag parental 19
CCCCn1c(N)c(N(CC)C(=O)CSCC(=O)Nc2ccc(OC)cc2)c(=O)[nH]c1=O	none
NS(=O)(=O)c1ccc(CCNC(=O)c2ccccc2F)cc1	CHO-K1 Ca antag 28
OC(CNCCc1ccc(C(F)(F)F)cc1)COc1cccc2ccccc12 (stereo not drawn)	none
CCOC(=O)c1ccc(N2CCN(c3ccc(F)cc3)CC2)c(NC(=O)Nc2cccc(OC)c2)c1	M1 antag 34
CCOc1cc(C(=O)N(CC)CC(=O)Nc2c(F)cccc2F)ccc1OCC(=O)N1CCCCC1	none
O=C(Nc1ccccc1N1CCOCC1)c1ccccc1NS(=O)(=O)c1ccc(F)cc1	none
CC(C)(C)C(=O)N1CCN(c2ccnc3cc(Cl)ccc23)CC1	none
COc1ccc(/C=C(\NC(=O)c2ccc(OC)cc2)C(=O)Nc2cccc(C(=O)O)c2)cc1	none
CCOC(=O)c1cc2occc2n1Cc1c(F)cccc1Cl	none
Cc1ccc(C(=O)NNC(=S)NC(=O)c2ccc(Cl)cc2Cl)cc1	CHRM1 agonist 105.1, M1 ag parental 107.0, M1 antag 45.8
CS(=O)(=O)c1cccc(C(=O)Nc2ccc(S(=O)(=O)N3CCCCC3)cc2)c1	none
COCCS(=O)(=O)N(Cc1ccccc1)[C@H](C(=O)OC)C(C)C	none
COc1ccc(N2CCN(C(=O)COC(=O)c3oc4ccc(OC)cc4c3C)CC2)cc1	M1 ag parental 16
Cc1ccc(S(=O)(=O)C(c2ccccc2)c2c(C)noc2C)cc1 (stereo not drawn)	none
CC1(C)Cc2noc(N)c2C(C)(C)N1O	CHO-K1 Ca antag 25
COc1ccc(F)cc1C(=O)C1CCCN(Cc2c(C)n(C)n(-c3ccccc3)c2=O)C1 (stereo not drawn)	M1 antag 36
COc1ccc(CC(=O)NC(C)c2ccc3ccccc3c2)cc1 (stereo not drawn)	none
CCOC(=O)c1sc2nc(NC(=O)C(C)(C)C)sc2c1C	M1 antag 32
O=c1c2ccccc2nc(/C=C/c2cccc([N+](=O)[O-])c2)n1CCCO	CHO-K1 Ca antag 27.6
